Measured values published in the OligoGym collection.

Target: GALNT9
Assay: pooled miR-30 sensor sort-seq; sequence = guide strand
Conditions: shRNA
Also: reference of the scale not given here.

| Sequence | sensor-assay potency score (higher = more potent) |
| --- | --- |
| TTGTAGACCCTCATCTCCGGGT | -0.631 |
| TGATGTGTGACTTAGGTCTTGG | 0.117 |
| TAGTAGTCAATGTCGTTGTTGT | 0.0429 |
| ATAGTAGTCAATGTCGTTGTTG | -0.487 |
| TTACCAGACCACAAGGAGCTGC | -0.143 |
| TTTCTCACCTCTCCGTACGTGA | -0.461 |
| TTTGGACATCTCCACCTCCAGG | -1.41 |
| TTGTTGTAGGGCTTCCTGGTGC | 0.157 |
| TTTCTGATCATCCACTTCTGCC | -1.06 |

Target: GALNTL4
Assay: as above
Conditions: shRNA

| Sequence | sensor-assay potency score (higher = more potent) |
| --- | --- |
| TTCAGTTCCTCGTTACTGCTGT | 0.73 |
| ATATTCGGTCAGCTTCTCCTTC | -0.121 |
| TACTCTTCTATCTCAAAGTTGT | -0.112 |
| TTGACGTCCACCAGGCATCGGT | -0.813 |
| TCGGTTGTCATCATCATCCACG | -0.664 |
| AATAGTTTGATATCATACCATC | -1.73 |
| TTGATATCATACCATCACCTAC | -1.18 |
| TTTGTCTTCCTCCAGCTTCTTG | -1.15 |
| TTCCTCCAGCTTCTTGTCGGGC | -1.36 |
| TGGATCTGCTGACTGCTCGTGT | -0.605 |
| TTGTCATCATCATCCACGGTGG | -0.503 |

Target: GALT
Assay: as above
Conditions: shRNA

| Sequence | sensor-assay potency score (higher = more potent) |
| --- | --- |
| TTTTCAAAGATCTGCACCCAAG | -1.61 |
| TTGGTCAAGAGCTTCTTCATGA | -0.31 |
| TACTAACCAGTGCTCACTGGTT | -0.859 |
| TTCCTGAGTAGCTCCTGGCGGC | -0.283 |
| AAGGGGACCAGTACTAACCAGT | -0.813 |
| AAGCATTTCGTAGCCAACCATG | -1.22 |
| TGAGCAAGCATTTCGTAGCCAA | -0.524 |
| TTGTCAAACAGGAAGGTGCTAT | -0.0645 |
| AAGAGCTTCTTCATGATGGAGG | -0.296 |
| TAATTCAGCAAGACTGTTGAAA | 0.0574 |
| TTTGTTTTCAAAGATCTGCACC | -0.471 |
| TAGCCAACCATGAATTTCCGGA | -0.189 |
| TGAATTTCCGGACAGTGGCAGA | -0.779 |
| TTCCTTCCTGAGTAGCTCCTGG | -0.401 |
| ATATCTGGCAGGAAACTGCTGG | -0.342 |
| TAGCAGGGGCTCTCCATGCTGA | -0.945 |
| TTCACCTCTCCGTTGGCTCGGA | -0.467 |
| AAAGAGGTTGTCATACTTGGTC | -0.351 |
| TAGATCATCACGCTCAGCAGGG | -0.0859 |
| TTGCCCGGAAGGTTGCTGCTGC | -0.354 |
